Test results reported in PubChem BioAssay (EPA / NIEHS).
Activity calls are given as the source filed them. Rule for the calls: active = hit-call score of the fitted dose curve at least 0.9, where 1 is the maximum; inactive = score below 0.9.

Columns and labels:
[1] = read-out: Macrophage colony-stimulating factor (MCSF), CSF1 (gene 1435); test: BSK_hDFCGF_MCSF: BioMAP Diversity Plus: hDFCGF Assay for Macrophage colony-stimulating factor (MCSF) Biomarker Activity (AID 2283060); conditions: primary human foreskin fibroblasts; actives raise or lower the signal
How it was run: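 M-CSF levels, determined by ELISA, are taken at 24 h after dosing human skin fibroblasts. Responses in either direction are fitted with DMSO serving as the baseline.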

[2] = BSK_hDFCGF_SRB: Viability Assessment in the BioMAP Diversity Plus: hDFCGF Assay (AID 2283061); conditions: primary human foreskin fibroblasts;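 note: cells exposed to compound for 24 h before the read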
How it was run: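 Cells were dosed with test chemical, cultured 24 h, fixed with 10% TCA, then stained with 0.1% SRB and read at 560 nm. The fibroblasts were human foreskin primary cells, and DMSO served as baseline.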

[3] = read-out: Monokine induced gamma interferon (MIG), CXCL9 (gene 4283); test: BSK_hDFCGF_MIG: BioMAP Diversity Plus: hDFCGF Assay for Monokine induced gamma interferon (MIG) Biomarker Activity (AID 2283063); conditions: primary human foreskin fibroblasts; actives raise or lower the signal
How it was run: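 MIG signal, determined by ELISA, reflects 24 h chemical exposure of human skin primary fibroblasts. DMSO serves as negative control and baseline.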

[4] = read-out: Vascular cell adhesion molecule 1 (VCAM1), VCAM1 (gene 7412); test: BSK_hDFCGF_VCAM1: BioMAP Diversity Plus: hDFCGF Assay for Vascular cell adhesion molecule 1 (VCAM1) Biomarker Activity (AID 2283065); conditions: primary human foreskin fibroblasts; actives raise or lower the signal
How it was run: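 Cells are dosed, cultured for 24 h, then VCAM-1 is quantified by ELISA; signal increases and decreases are both fitted relative to DMSO.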

[5] = read-out: Plasminogen activator inhibitor-1 (PAI1), SERPINE1 (gene 5054); test: BSK_hDFCGF_PAI1: BioMAP Diversity Plus: hDFCGF Assay for Plasminogen activator inhibitor-1 (PAI1) Biomarker Activity (AID 2283066); conditions: primary human foreskin fibroblasts; actives raise or lower the signal
How it was run: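 Human foreskin fibroblast primary cells, 24 h chemical exposure; PAI-1 measured by ELISA. Bidirectional fitting relative to DMSO; parallel cultures stained with SRB for total protein to flag overt cytotoxicity.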

[6] = read-out: Intercellular Adhesion Molecule 1 (ICAM1), ICAM1 (gene 3383); test: BSK_KF3CT_ICAM1: BioMAP Diversity Plus: KF3CT Assay for Intercellular Adhesion Molecule 1 (ICAM1) Biomarker Activity (AID 2283067); conditions: primary human keratinocytes with fibroblasts; actives raise or lower the signal
How it was run: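 Dose the keratinocyte/fibroblast co-culture, wait 24 h, measure ICAM-1 by ELISA, then fit increases or decreases against DMSO. Cytotoxicity is checked in parallel cultures by SRB total-protein staining.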

[7] = read-out: Interferon-gamma inducible Protein 10 (IP10), CXCL10 (gene 3627); test: BSK_KF3CT_IP10: BioMAP Diversity Plus: KF3CT Assay for Interferon-gamma inducible Protein 10 (IP10) Biomarker Activity (AID 2283068); conditions: primary human keratinocytes with fibroblasts; actives raise or lower the signal
How it was run: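 In a primary skin co-culture of keratinocytes and fibroblasts, IP-10 is quantified by ELISA at 24 h after dosing. SRB staining of parallel wells monitors overt toxicity. Curves are fitted both directions against DMSO.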

[8] = read-out: Interleukin-1 alpha (IL1a), IL1A (gene 3552); test: BSK_KF3CT_IL1a: BioMAP Diversity Plus: KF3CT Assay for Interleukin-1 alpha (IL1a) Biomarker Activity (AID 2283070); conditions: primary human keratinocytes with fibroblasts; actives raise or lower the signal
How it was run: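 Chemicals were dosed onto co-cultured human keratinocytes and foreskin fibroblasts, IL-1a was quantified by ELISA at 24 h, and activity was fitted in both directions relative to DMSO controls.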

[9] = read-out: TIMP metallopeptidase inhibitor 2 (TIMP2), TIMP2 (gene 7077); test: BSK_KF3CT_TIMP2: BioMAP Diversity Plus: KF3CT Assay for TIMP metallopeptidase inhibitor 2 (TIMP2) Biomarker Activity (AID 2283071); conditions: primary human keratinocytes with fibroblasts; actives raise or lower the signal
How it was run: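 Co-culture of human primary keratinocytes and foreskin fibroblasts, measured 24 h after chemical dosing. TIMP-2 quantified by ELISA and fitted in both directions relative to DMSO. Cytotoxicity checked in parallel cultures by SRB total-protein staining.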

[10] = read-out: Transforming growth factor beta 1 (TGFb1), TGFB1 (gene 7040); test: BSK_KF3CT_TGFb1: BioMAP Diversity Plus: KF3CT Assay for Transforming growth factor beta 1 (TGFb1) Biomarker Activity (AID 2283072); conditions: primary human keratinocytes with fibroblasts; actives raise or lower the signal
How it was run: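 Human keratinocyte/foreskin fibroblast co-culture; TGF-b1 measured by ELISA 24 h after dosing, fitted bidirectionally versus DMSO. Cytotoxicity checked in parallel cultures by total protein (SRB staining, 560 nm).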

[11] = read-out: C-C motif chemokine 2 (Homo sapiens) (UniProt P13500); test: BSK_KF3CT_MCP1: BioMAP Diversity Plus: KF3CT Assay for Monocyte Chemoattractant Protein 1 (MCP1/CCL2) Biomarker Activity (AID 2283073); conditions: primary human keratinocytes with fibroblasts; actives raise or lower the signal
How it was run: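 Keratinocytes and foreskin fibroblasts were co-cultured, dosed with chemical, and sampled 24 h later. MCP-1 was quantified by ELISA, and the endpoint was analyzed with bidirectional fitting using DMSO as negative control.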

[12] = read-out: Matrix Metallopeptidase 9 (MMP9), MMP9 (gene 4318); test: BSK_KF3CT_MMP9: BioMAP Diversity Plus: KF3CT Assay for Matrix Metallopeptidase 9 (MMP9) Biomarker Activity (AID 2283074); conditions: primary human keratinocytes with fibroblasts; actives raise or lower the signal;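 for AC50: MMP9 protein level quantified by ELISA in the co-culture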
How it was run: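 Human keratinocyte/foreskin fibroblast co-culture; compound added; 24 h; MMP-9 by ELISA; bidirectional fit vs DMSO baseline.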

[13] = read-out: urokinase plasminogen activator (uPA), PLAU (gene 5328); test: BSK_KF3CT_uPA: BioMAP Diversity Plus: KF3CT Assay for urokinase plasminogen activator (uPA) Biomarker Activity (AID 2283075); conditions: primary human keratinocytes with fibroblasts; actives raise or lower the signal
How it was run: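 ELISA readout of uPA, analyzed for signal gain or loss relative to DMSO, from a human primary keratinocyte–foreskin fibroblast co-culture measured 24 h after chemical treatment.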

CD40, CD40 (gene 958) = test: BSK_LPS_CD40: BioMAP Diversity Plus: LPS Assay for CD40 Biomarker Activity (AID 2283076); conditions: primary human HUVEC with PBMC; actives raise or lower the signal
How it was run: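 CD40 signal, measured by ELISA, is fitted in both directions relative to DMSO vehicle. The system is an LPS-driven human vascular primary co-culture of endothelial cells and PBMC, sampled 24 h after compound addition.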

[14] = read-out: E-selectin (Homo sapiens) (UniProt P16581); test: BSK_LPS_Eselectin: BioMAP Diversity Plus: LPS Assay for Eselectin Biomarker Activity (AID 2283077); conditions: primary human HUVEC with PBMC; actives raise or lower the signal
How it was run: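 Signal of E-selectin, detected by ELISA, served as the endpoint; cells were umbilical vein endothelium with PBMC, read 24 h after treatment. DMSO defined baseline, and both increases and decreases were fitted.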

[15] = read-out: Interleukin-8 (IL8), CXCL8 (gene 3576); test: BSK_LPS_IL8: BioMAP Diversity Plus: LPS Assay for Interleukin-8 (IL8) Biomarker Activity (AID 2283078); conditions: primary human HUVEC with PBMC; actives raise or lower the signal
How it was run: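 Endothelial cells and PBMC from human donors are co-cultured, treated with chemicals and LPS, then assayed for IL-8 by ELISA after 24 h. Parallel SRB staining (0.1% SRB after 10% TCA fixation, 560 nm) flags cytotoxicity.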

[16] = BSK_LPS_SRB: Viability Assessment in the BioMAP Diversity Plus: LPS Assay (AID 2283079); conditions: primary human HUVEC with PBMC;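 note: total protein by sulforhodamine B absorbance as a cytotoxicity measure; measured one day after compound addition; fitted in both directions against DMSO so loss or gain of signal counts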
How it was run: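 Overt cytotoxicity was gauged by sulforhodamine B total-protein staining in a primary human vascular endothelial and mononuclear cell co-culture 24 h post-dosing. Activity was fitted in both directions relative to DMSO.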

[17] = BSK_KF3CT_SRB: Viability Assessment in the BioMAP Diversity Plus: KF3CT Assay (AID 2283069); conditions: primary human keratinocytes with fibroblasts;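 note: fitted for both signal gain and loss against DMSO baseline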
How it was run: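 Keratinocytes co-cultured with foreskin fibroblasts (human primary); chemical added, 24 h; fix 10% TCA, stain 0.1% SRB, A560. Bidirectional fit vs DMSO.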

[18] = read-out: TIMP metallopeptidase inhibitor 1 (TIMP1), TIMP1 (gene 7076); test: BSK_hDFCGF_TIMP1: BioMAP Diversity Plus: hDFCGF Assay for TIMP metallopeptidase inhibitor 1 (TIMP1) Biomarker Activity (AID 2283062); conditions: primary human foreskin fibroblasts; actives raise or lower the signal
How it was run: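 Fibroblasts from human foreskin are treated with test chemical and harvested at 24 h. TIMP-1 is quantified by ELISA, and gain or loss of signal is scored against DMSO.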

[19] = read-out: Matrix Metallopeptidase 1 (MMP1), MMP1 (gene 4312); test: BSK_hDFCGF_MMP1: BioMAP Diversity Plus: hDFCGF Assay for Matrix Metallopeptidase 1 (MMP1) Biomarker Activity (AID 2283064); conditions: primary human foreskin fibroblasts; actives raise or lower the signal
How it was run: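 hDFCGF primary fibroblasts (human foreskin); chemical added; 24 h; MMP1 by ELISA; bidirectional fit vs DMSO.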

Measured: AC50

Chain of E-selectin (Homo sapiens) (P16581 whole entry, looked up): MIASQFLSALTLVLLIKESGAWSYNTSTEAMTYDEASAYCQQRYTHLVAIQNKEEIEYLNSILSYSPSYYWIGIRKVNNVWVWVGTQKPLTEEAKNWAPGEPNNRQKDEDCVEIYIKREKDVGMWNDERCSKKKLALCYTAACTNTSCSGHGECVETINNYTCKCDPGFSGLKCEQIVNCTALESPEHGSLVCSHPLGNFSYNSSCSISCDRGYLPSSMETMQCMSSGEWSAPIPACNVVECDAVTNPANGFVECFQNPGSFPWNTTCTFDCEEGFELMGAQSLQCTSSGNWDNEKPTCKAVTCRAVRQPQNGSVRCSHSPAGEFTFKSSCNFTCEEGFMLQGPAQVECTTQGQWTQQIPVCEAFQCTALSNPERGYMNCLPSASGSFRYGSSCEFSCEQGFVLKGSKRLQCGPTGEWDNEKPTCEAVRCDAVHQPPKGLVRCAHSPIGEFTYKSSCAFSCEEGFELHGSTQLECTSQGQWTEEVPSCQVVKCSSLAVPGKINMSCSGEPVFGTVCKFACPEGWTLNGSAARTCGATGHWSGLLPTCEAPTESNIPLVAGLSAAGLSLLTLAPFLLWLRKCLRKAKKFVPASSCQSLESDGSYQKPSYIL

CC(=O)C(C)=CC1C(C)=CCCC1(C)C (stereo not given)
not listed: [17] | [18] | [19]
inactive: all other assays above

NC(=O)Cn1c(=O)cc(CCN2CCN(c3nccc4sccc34)CC2)c2ccc(F)cc21
not listed: [9] | [18] | [19]
inactive: all other assays above

O=C(O)Cc1ccccc1Nc1c(Cl)cccc1Cl
active: [11] 8.68 µM
not listed: [2] | [17]
inactive: all other assays above

Cc1ccccc1Cl
not listed: [18]
inactive: all other assays above

CC=Cc1ccc(O)c(OC)c1
not listed: [4] | [9] | [17] | [19]
inactive: all other assays above

CN1CCN(Cc2cc(-c3ccc4[nH]c(=O)oc4c3)co2)[C@@H](c2ccc(F)cc2)C1
active: [1] 8.77 µM | [2] 17.6 µM | [5] 11.8 µM | [12] 17.6 µM | [16] 25.9 µM
not listed: [18]
inactive: all other assays above

CCCCCCCCCCCCCCCCCC(=O)O
active: [16] 20 µM
not listed: [2] | [9]
inactive: all other assays above

CCCCCCCCCCO
not listed: [4] | [17] | [18] | [19]
inactive: all other assays above
